Experimental data from the supplement of paper PMC10338343.
± gives the standard deviation.

Experiments:
[1] = tested on: MILI (PIWIL2) piRISC loaded with piRNA #1 (26 nt); assay: pre-steady-state target cleavage rate (min^-1); guide: piRNA #1 5'p-UGAGGUAGUAGGUUGUAUAGUAUCCA; higher = faster piRNA-guided slicing of the target; conditions: auxiliary factor: 500 nM mouse GTSF1
Outline: (§1)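 With or without 500 nM GTSF1 partner protein, 1 nM active affinity-purified piRISC carrying one synthetic guide was mixed with 0.1 nM transcribed, DNA-blocked target RNA library in HEPES–potassium acetate buffer at 33 °C for 0–8 or 0–960 min. Uncleaved targets were sequenced and normalised to depth and to weakly complementary targets, three trials were pooled, and k3 was capped at 0.0001 min^-1. The pre-steady-state cleavage rate came from a burst-and-steady-state fit.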

[2] = tested on: EfPiwi piRISC loaded with piRNA #1 (26 nt); assay: pre-steady-state target cleavage rate (min^-1); auxiliary factor: 500 nM Ephydatia muelleri Gtsf1; guide: piRNA #1 5'p-UGAGGUAGUAGGUUGUAUAGUAUCCA; MIWI and MILI are mouse PIWI proteins and EfPiwi is from a freshwater sponge; tags in brackets are library labels; higher = faster piRNA-guided slicing of the target
Outline: as §1

Row | Sequence | pre-steady-state target cleavage rate [1] | pre-steady-state target cleavage rate [2]
1 | GGAGAGGAUACUAAACAACCAACUACCUCA | 0.00772 ± 0.0023 | 0.00246 ± 0.0017
2 | GGAGAGGAUACUAUACAAACCUACUACCUCA | 0.00683 ± 0.0028 | 0.0671 ± 0.028
3 | GGAGUGGAUACUAUACAACCAUACUACCUCA | 0.00751 ± 0.003 | 0.00742 ± 0.0033
4 | GGAGACCUUACUAUACAACCUACUACCUUCA | 0.16 ± 0.015 | 0.0532 ± 0.019
5 | GGAGACCUAACUAUACAACCUACUGCCUCA | 0.102 ± 0.024 | 0.0364 ± 0.015
6 | GGAGACCAUAGAUUACAACCUACUACCUCA | 0.0355 ± 0.0071 | 0.00655 ± 0.0034
7 | GGAGACGAUACUAAACAACCUACUACCUGA | 0.124 ± 0.02 | 0.00288 ± 0.0022
8 | GGAGACCAUACUAUACAACCUACUACCUUCA | 0.2 ± 0.018 | 0.0679 ± 0.02
9 | GGAGACCUAACUAUACAACCUACUACCUCA [g2:g21:cont:t1A] | 0.148 ± 0.032 | 0.013 ± 0.0043
10 | GGAGUGGAUUACUAUACAACCUACUACCUCA | 0.154 ± 0.0078 | 0.00938 ± 0.0037
11 | GGAGACCAUCUAUACAACCUACUACCUCA | 0.112 ± 0.013 | 0.00903 ± 0.0054
12 | GGAGACCAUACUAUACAACCUACAUACCUCA | 0.146 ± 0.018 | 0.00306 ± 0.0029
13 | GGAGAGGAUACAAUACAACCUACUACGUCA | 0.0443 ± 0.0068 | 0.00333 ± 0.0019
14 | GGAGACCAUACUAUACAACCUUCUACCUCA | 0.00761 ± 0.0026 | 0.00625 ± 0.0028
15 | GGAGACGAUACUAUACAAGCAACUACCUCA | 0.00923 ± 0.0026 | 0.0046 ± 0.003
16 | GGAGACCUAACUAUCACAACCUACUACCUCA | 0.085 ± 0.025 | 0.00495 ± 0.0033
17 | GGAGACGAUACAAUACUACCUACUACCUCA | 0.201 ± 0.017 | 0.00238 ± 0.0021
18 | GGAGUGGGAUACUAUACAACCUACUACCUCA | 0.204 ± 0.011 | 0.143 ± 0.046
19 | GGAGAGGAUACUAUACAUGCUACUACCUCA | 0.0905 ± 0.01 | 0.0065 ± 0.0032
20 | GGAGACGAUACUAAACAACGUACUACCUCA | 0.017 ± 0.0026 | 0.00192 ± 0.0019

Row | Sequence | pre-steady-state target cleavage rate [1] | pre-steady-state target cleavage rate [2]
21 | GGAGUGGUUACAAUACAACCUACUACCUCA | 0.172 ± 0.011 | 0.00789 ± 0.0035
22 | GGAGACGAACUAUACAACCUACUACCUCA | 0.138 ± 0.012 | 0.0112 ± 0.0057
23 | GGAGAGGAUACUAUACAACCUACGACCUCA | 0.1 ± 0.013 | 0.00309 ± 0.0016
24 | GGAGACCUAACUAUACAACCUACUACCAGA | 0.124 ± 0.035 | 0.00445 ± 0.0031
25 | GGAGUGCUAACUAUACAACCUACUACCUCA | 0.128 ± 0.015 | 0.0117 ± 0.0053
26 | GGAGUGGAUACUAUACAACCUAGUACCUCA | 0.0508 ± 0.0096 | 0.00414 ± 0.0012
27 | GGAGUGGAUAGCUAUACAACCUACUACCUCA | 0.0528 ± 0.0074 | 0.00584 ± 0.0033
28 | GGAGCGGAUACUAUACAACCUACUACCUCA | 0.203 ± 0.013 | 0.141 ± 0.048
29 | GGAGAGGAUACUCUACAACCUACUACCUCA | 0.204 ± 0.013 | 0.00431 ± 0.0033
30 | GGAGACGAUAGAAUACAACCUACUACCUCA | 0.137 ± 0.013 | 0.00812 ± 0.0043
31 | GGAGUCGAUACUAUACAACCUACUUCCUCA | 0.0291 ± 0.0072 | 0.00362 ± 0.0021
32 | GGAGACCUUACUAUACAACCUACUACCUA | 0.152 ± 0.018 | 0.0485 ± 0.018
33 | GGAGAGGAAUACUAUACAACCUACUACCUCA | 0.172 ± 0.0098 | 0.0974 ± 0.034
34 | GGAGACGAUACUAUACAACCUGACUACCUCA | 0.00401 ± 0.0024 | 0.00426 ± 0.0019
35 | GGAGAGGAUACUAUUCAUCCUACUACCUCA | 0.273 ± 0.02 | 0.00619 ± 0.0034
36 | GGAGUGGAUACUAUACAACCUAUACCUCA | 0.0048 ± 0.002 | 0.00334 ± 0.0019
37 | GGAGUGGAUACUAUACAACCAACAACCUCA | 0.00386 ± 0.0015 | 0.00217 ± 0.0016
38 | GGAGACGAUACUAUACAACGUAGUACCUCA | 0.00546 ± 0.0032 | 0.00274 ± 0.0012
39 | GGAGAGGAUACUAUACAACCUACUACCUCC [g2:g25:cont:t1C] | 0.146 ± 0.013 | 0.12 ± 0.046
40 | GGAGACCUAAGUAAACAACCUACUACCUCA | 0.0128 ± 0.0033 | 0.00575 ± 0.004

Row | Sequence | pre-steady-state target cleavage rate [1] | pre-steady-state target cleavage rate [2]
41 | GGAGAGGAUACUAUACAACCUACUCACCUCA | 0.138 ± 0.016 | 0.00339 ± 0.0021
42 | GGAGUGGAUACUAUACAAGCUACUACCACA | 0.133 ± 0.012 | 0.0039 ± 0.0017
43 | GGAGACGAUACUAUCACAACCUACUACCUCA | 0.221 ± 0.017 | 0.0153 ± 0.0062
44 | GGAGAGGAUACCUAUACAACCUACUACCUCA | 0.123 ± 0.027 | 0.0826 ± 0.033
45 | GGAGACGAUACUAUACAACCAAGUACCUCA | 0.00441 ± 0.0027 | 0.00215 ± 0.0019
46 | GGAGACCUAUCUAUACAACCUACUACCCCA | 0.123 ± 0.02 | 0.00444 ± 0.0032
47 | GGAGAGGAUACUAUACAACCUACUACCUCA [g2:g25:cont:t1A] | 0.206 ± 0.017 | 0.0912 ± 0.033
48 | GGAGACCAUACUAUACAUCCUAGUACCUCA | 0.0776 ± 0.018 | 0.00345 ± 0.0019
49 | GGAGUGGUUACUAUACAACCUUCUACCUCA | 0.0099 ± 0.0024 | 0.00361 ± 0.0018
50 | GGAGACGAAACUAUACAACGUACUACCUCA | 0.0174 ± 0.0054 | 0.00237 ± 0.0021
51 | GGAGACCUUUCUAUACAACCUAGUACCUCA | 0.0267 ± 0.0078 | 0.00465 ± 0.0038
52 | GGAGACCUAUCUAAUACAACCUACUACCUCA | 0.0342 ± 0.0069 | 0.00579 ± 0.004
53 | GGAGACGAUACUAUUCAACCUACUACCUCA | 0.202 ± 0.013 | 0.00923 ± 0.0038
54 | GGAGACCAUACUAUACAACCUACCUACCUCA | 0.129 ± 0.017 | 0.00424 ± 0.0022
55 | GGAGUGGAUACUAUACAACCUACUACCGUCA | 0.0282 ± 0.006 | 0.00748 ± 0.0027
56 | GGAGAGCAUACUAUACAACCUUCUACCUCA | 0.0105 ± 0.0032 | 0.00445 ± 0.0027
57 | GGAGACCUUACGAUACAACCUACUACCUCA | 0.152 ± 0.017 | 0.0548 ± 0.021
58 | GGAGUGGAUACAAUACAUCCUACUACCUCA | 0.256 ± 0.016 | 0.00574 ± 0.0025
59 | GGAGACGAUACUAUUCAACCUACUACCUGA | 0.105 ± 0.017 | 0.00421 ± 0.0019
